Compound activity as filed in PubChem.
RAD52 anneal inh: RAD52 DNA annealing inhibitors, primary screen, biochemical, FRET, single point, set 2. recombinant RAD52 DNA annealing, FRET fluorescence. AID 651710, 2012. DNA repair protein RAD52 homolog (Homo sapiens), P43351. hit rate 0.46% among 360,000. inhibition, % at 18.7 µM;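 active = every replicate showing at least 50% inhibition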
Target sequence (P43351 whole entry, looked up): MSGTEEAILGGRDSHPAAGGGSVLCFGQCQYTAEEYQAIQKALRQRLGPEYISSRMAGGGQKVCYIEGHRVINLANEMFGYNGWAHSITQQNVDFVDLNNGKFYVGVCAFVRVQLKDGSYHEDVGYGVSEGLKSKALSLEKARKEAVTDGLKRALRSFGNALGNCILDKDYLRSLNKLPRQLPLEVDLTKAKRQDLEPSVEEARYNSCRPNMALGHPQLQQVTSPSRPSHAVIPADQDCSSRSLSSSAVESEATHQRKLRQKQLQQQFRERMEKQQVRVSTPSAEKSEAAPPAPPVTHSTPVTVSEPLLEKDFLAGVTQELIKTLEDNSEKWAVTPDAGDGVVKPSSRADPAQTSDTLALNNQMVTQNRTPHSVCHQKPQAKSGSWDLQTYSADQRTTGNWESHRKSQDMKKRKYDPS
NSD2 HMT inh: NSD2 histone methyltransferase inhibitors, primary screen, biochemical, AlphaScreen, single concentration, set 2; Histone-lysine N-methyltransferase NSD2 (Homo sapiens), O96028; NSD2 peptide methylation, 120 min; inhibition, % at 12.5 µM; hit rate 0.54% among 310,000; AID 743445, 2014; in the data active = inhibition above about 50%
CASP6 VEID inh: human caspase-6 inhibitors, primary screen, biochemical, VEID-R110 fluorescence, single point, set 2; purified caspase-6, Z-VEID-R110 cleavage fluorescence; inhibition, % at 12.5 µM; hit rate 0.53% among 350,000;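 active = mean inhibition across replicates at least about 35%, with every replicate also reaching that limit, limit read from the data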;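 note: 0% = median of neutral control wells and 100% = no fluorescence left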
AF4-AF9 inh: inhibitors of AF4 peptide binding to AF9, primary screen, biochemical, AlphaScreen, biotin-AF4 peptide, FLAG-AF9, single point. Protein AF-9 (Homo sapiens), P42568. inhibition, % at 10 µM. hit rate 0.47% among 350,000. AID 651704, 2012;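 active = every replicate reaching a set inhibition limit, whatever the replicate mean, cut at about 25% in these data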;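 note: 0% = plate neutral control median and 100% = total signal loss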
rRNA inh HTS: reduced GFP signal of wild-type E. coli, primary screen, bacterial rRNA inhibitor project, GFP/RFP fluorescence, OD600, single point. E. coli WT GFP vs humanized-ribosome RFP mutants, 24 h; hits give low values; DMSO median 0, no signal -100. GFP signal change (wild-type ribosome), % (no concentration beside the values). hit rate 1.6% among 350,000;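 active = significant combined selectivity score with lowered wild-type GFP, culture density cut under 30%, mutant RFP and density less affected; inactive = any of these conditions unmet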
Active calls of the source: *; . = not tested or not shown; ! = not confirmed by another sample. Shown are actives, neighbours in structure and some others; about 2.5% of the full set was active somewhere.

SMILES	RAD52 anneal inh	NSD2 HMT inh	CASP6 VEID inh	AF4-AF9 inh	rRNA inh HTS
CN(C)CC#Cc1ccc([C@@H]2[C@@H](CO)N3CCCCN(C(=O)CN(C)C)C[C@H]23)cc1	60.9*	.	17.3	6.9	8.3
COc1ccc2c3c(n(C)c2c1)[C@@H](CO)N(Cc1ccc(Cl)cc1)CC31CCN(CC2CC2)CC1	14.4	.	0.7	37.0*	-11.0
Cc1cc(/C=C(/C#N)c2cccc(F)c2)c(C)n1-c1cccnc1	-27.9	.	-6.6	5.5	-34.6*
Cc1ccc(NC(C)C(=O)N/N=C/c2ccc([N+](=O)[O-])s2)cc1 (centres undefined)	-4.3	7.1	0.9	3.3	-21.7*
N#C[C@@H]1[C@@H](c2ccccc2)[C@H](CO)N1C(=O)Cc1ccccc1	-18.7	.	-1.7	-2.8	0.6
COc1ccc(CNC(=O)N(C)C[C@@H]2OCc3ccccc3-c3c(n(C)c4ccccc34)C(=O)N([C@@H](C)CO)C[C@@H]2C)cc1	-3.2	.	1.8	2.6	-19.1*!
Nc1nn(-c2ccccc2)c2ccc([N+](=O)[O-])cc12	1.0	-0.2	2.5	1.3	-20.9*
Cc1ccccc1OCC(=O)Nc1ccc2[nH]ncc2c1	-22.1	-0.4	1.1	-14.5	-20.9*
CO[C@@H]1CN(C)C(=O)c2cc(NC(=O)NC3CCCC3)ccc2OC[C@@H](C)NC[C@@H]1C	.	.	.	.	0.9
CC[C@@H]1C/C=C\C[C@H](c2ccc(F)cc2)NC(=O)CCC(=O)N1	.	.	.	.	0.7
Cc1cccc(CCNC(=O)c2oc3c(C)c(C)ccc3c2C)n1	5.6	1.4	0.7	1.3	-23.0
C[C@@H]1CN([C@@H](C)CO)C(=O)c2cccc(NC(=O)C3CCOCC3)c2O[C@@H]1CN(C)Cc1ccncc1	-1.9	.	0.8	44.3*	0.2
COc1ccc(OC(C)C(=O)Nc2ccc(F)cc2F)cc1 (centres undefined)	-6.0	-5.6	1.9	-0.8	-2.1
O=C(c1ccc(Cl)c(S(=O)(=O)N2CCCCC2)c1)N1CCN(c2ccccc2)CC1	-24.8	0.1	0.2	3.2	.
Cc1ccc(NC(=S)NNc2ccc([N+](=O)[O-])cc2S(=O)(=O)Nc2ccccc2C(=O)O)cc1C	.	43.9	.	.	.
Cn1nc(-c2ccc(Cl)cc2)cc1NC(=O)Nc1ccccc1	-13.1	0.0	-1.9	5.3	-44.5*
O=C(NCc1ccc(F)cc1)c1ccccc1OCc1ccccc1	7.0	-0.5	-1.4	-19.8	-37.5*
O=C(C1CCC(CNc2c(N3CCOCC3)c(=O)c2=O)CC1)N1CCN(c2ccccc2)CC1 (centres undefined)	-13.6	.	0.2	40.4*	-1.2
O=C(/C=C/c1ccco1)NCc1ccc(F)cc1	-10.7	3.1	2.9	-2.2	-4.6
Cc1cccc(NC(=S)N2N=CCC2c2ccccc2)c1 (centres undefined)	-11.3	-4.5	0.6	.	-22.8*
C[C@@H]1CN([C@H](C)CO)S(=O)(=O)c2ccc(-c3cccnc3)cc2O[C@@H]1CN(C)CC1CCOCC1	-0.6	.	-2.0	-0.3	8.6
CCN(CC)c1ccc(Nc2nc(Cl)ncc2Br)cc1	-0.1	24.8	2.0	27.1*	5.2
C[C@@H]1CN([C@@H](C)CO)S(=O)(=O)c2ccc(C#CC3CC3)cc2O[C@H]1CN(C)Cc1ccc(F)cc1	-10.0	.	2.4	0.2	2.1
CN1c2ccc(C3=CCCCC3)cc2[C@@H]2[C@@H](CCN2C(=O)C2CCCCC2)[C@H]1CO	-0.9	.	7.2	25.2*	-3.2
O=C(Nc1ccccc1F)Nc1cc(S(=O)(=O)N2CCOCC2)ccc1N1CCCC1	-25.3	-1.2	0.0	2.9	-19.1*
SMILES	RAD52 anneal inh	NSD2 HMT inh	CASP6 VEID inh	AF4-AF9 inh	rRNA inh HTS
O=C(C[C@H]1CC[C@@H]2[C@H](COC[C@H](O)CN2C(=O)Nc2ccc(Cl)cc2)O1)NCC1CC1	-5.1	.	-0.6	-4.8	-24.1*
C[C@@H]1CN([C@@H](C)CO)C(=O)c2cccc(NC(=O)C3CCOCC3)c2O[C@H]1CN(C)S(=O)(=O)c1cn(C)cn1	-12.3	.	.	-2.7	1.5
NS(=O)(=O)c1ccc(CNC(=O)/C=C/c2ccco2)cc1	-32.6	41.7	35.7*	-31.2	9.2
NNc1nc(-c2ccccc2)cc(-c2ccc(Br)cc2)n1	-12.9	-0.7	-1.9	-4.7	-25.3*
C[C@@H]1CCCCO[C@@H](CN(C)S(=O)(=O)c2cn(C)cn2)[C@H](C)CN([C@@H](C)CO)C(=O)c2cc(NC(=O)C3CCCCC3)ccc2O1	19.3	.	-1.3	-8.7	0.3
C[C@@H]1CCCCO[C@H](CN(C)C(=O)Nc2ccc(F)cc2)[C@@H](C)CN([C@@H](C)CO)C(=O)c2cc(NC(=O)CCCN(C)C)ccc2O1	-7.2	.	0.0	0.6	-0.3
CN1CCN(c2ccc(CNC(=O)C3Cc4c(-c5ccc(Cl)cc5)ccnc4O3)cc2)CC1 (centres undefined)	42.6	21.3	2.4	14.8	-25.0
O=C(c1cccc(F)c1)N1CCCCN2[C@@H](CO)[C@@H](c3ccc(-c4ccc(F)cc4)cc3)[C@@H]2C1	53.1*	.	0.4	7.9	.
COc1ccc2nc(-c3ccccc3)cc(OC)c2c1	3.1	-4.5	-3.2	-1.5	-31.1
COc1ccc(CNc2cccnc2Cl)cc1	-4.7	.	-0.8	-0.8	-4.6
C[C@@H]1CCCCO[C@H](CN(C)C(=O)CCC(F)(F)F)[C@H](C)CN([C@@H](C)CO)C(=O)c2cc(NS(C)(=O)=O)ccc2O1	.	.	.	.	-2.6
C[C@H](CO)N1C[C@H](C)[C@@H](CN(C)Cc2ccncc2)Oc2c(NC(=O)C3CCOCC3)cccc2C1=O	11.4	.	1.0	-15.2	-1.6
Cc1nn(-c2ccccc2)cc1/C=N/O	.	-0.8	.	.	.
C[C@H](CO)N1C[C@H](C)[C@@H](CN(C)Cc2ccc(Oc3ccccc3)cc2)Oc2c(NC(=O)c3ccncc3)cccc2C1=O	-9.7	.	-1.6	25.2*!	-22.2
